# Source: PubChem BioAssay (several laboratories)
# Rows were chosen to be rich in hits. Some 28% of all compounds tested hit in one or more screens of this group.
# CYP2C19 inh = inhibitors of human CYP2C19. P33261. CYP2C19 Supersomes, luciferin-H EGE luminescence, 30 min. inhibition, % at 5 µM. actives 21% (n = 96,000);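 active = CYP2C19 inhibition above a set limit at 5 µM in the primary screen, cut at about 50% in these data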;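 also: plate controls were negative control wells for no effect and 2.5 mM tranylcypromine positive control for full effect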
# PLK1 kinase inh = blocks human PLK1 kinase activity; actives 0.53% (n = 97,000); inhibition, % at 10 µM; recombinant PLK1 kinase, TR-FRET peptide phosphorylation; P53350;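 active = inhibition of 50% or more in the single-concentration screen; inactive = inhibition below 50%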;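 also: 0% = DMSO max control and 100% = H-89 dihydrochloride min control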
# CYP2C9 inhib = blocks human cytochrome P450 2C9 | actives 20% (n = 96,000) | CYP2C9 Supersomes, luciferin-H conversion, luminescence | P11712 | inhibition, % at 5 µM;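 active = blocking of liver enzyme CYP2C9 beyond about 50% at 5 µM, limit read from the data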
# CYP2C9 activ = CYP2C9 (human) activation | P11712 | recombinant CYP2C9, luciferin-H conversion, luminescence; stronger effect = higher value; factor 1 = untreated enzyme, 0 = blocked | activation factor at 5 µM | actives 1.4% (n = 96,000) | AID 1024;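 active = activation factor of 2 or more for CYP2C9 at a 5 µM dose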;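 also: 0 = sulfaphenazole-blocked wells and 1 = vehicle-only wells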
# CYP2C19 act = activators of human cytochrome P450 2C19; P33261; recombinant CYP2C19, luciferin-H EGE luminescence; stronger effect = higher value; 0 = fully inhibited enzyme, 1 = untreated enzyme; activation factor at 5 µM; 96,000 tested, under 10 active;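 active = activation factor of at least 2 at 5 µM in the primary screen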;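 also: 0 = wells with 2.5 mM tranylcypromine and 1 = vehicle-only wells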
# PLK1 PBD inh = blocks phosphopeptide binding to human Plk1 polo box domain; P53350; actives 0.13% (n = 97,000); inhibition, %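 (tested at about 20 µM)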; Plk1 PBD phosphopeptide binding, fluorescence polarization; in the data active = inhibition above about 34%, passing the limit was not always enough
# Starred values were filed as active, the others as inactive; / = no result given.
SMILES,CYP2C19 inh,PLK1 kinase inh,CYP2C9 inhib,CYP2C9 activ,CYP2C19 act,PLK1 PBD inh
COc1cccc(N2CCN(Cc3nc(N)nc(N4CCCc5ccccc54)n3)CC2)c1,20,1,16,0.8,0.8,-17
Cc1ccccc1OCc1nnc2n1CC(C)S2 (stereo not given),6,-10,14,0.9,0.9,-1
Cc1cc(C)c2nc(C(F)(F)F)nc(N3CCN(C(=O)c4ccco4)CC3)c2c1,20,-9,-3,1,0.8,6
Cc1cccc(C(=O)N2CCN(c3ncnc4c3cnn4-c3ccccc3)CC2)c1,/,-15,/,/,/,-10
Cc1nn(Cc2ccc([N+](=O)[O-])cc2)c(=O)n1-c1c(F)cccc1F,59*,-9,5,1,0.4,27
O=C(CSc1ncn(-c2ccccc2)n1)N1CCN(c2ccccc2)CC1,64*,-22,59*,0.4,0.4,6
O=S(=O)(c1ccccc1)c1nc(-c2ccco2)oc1N1CCCCCC1,66*,-11,58*,0.4,0.3,-9
COc1ccc(-c2cc(CNC(=O)CN3CCN(C)CC3)on2)cc1,-3,-7,-11,1.1,1,10
COc1ccc(C)cc1NC(=O)C(=O)NCc1ccncc1,41,-10,78*,0.2,0.6,-1
CC(Cc1ccccc1)N/C=C1\CC(=O)NC1=O (stereo not given),-11,-10,-11,1.1,1.1,2
O=C(Nc1ccc(Cl)c(C(F)(F)F)c1)C1CCCN(S(=O)(=O)c2cnc[nH]2)C1 (stereo not given),93*,-1,94*,0.1,0.1,6
O=C(Nc1cccc(Cl)c1)C1CCCN(S(=O)(=O)c2cnc[nH]2)C1 (stereo not given),95*,-18,96*,0,0,-15
CCCN(CC1CC1)S(=O)(=O)c1ccc(S(N)(=O)=O)cc1,66*,9,43,0.6,0.3,1
Cc1c(NC(=O)c2ccc(Br)o2)cccc1C(=O)O,4,-11,-3,1,1,-1
Cc1nnc(SCC(=O)Nc2ccc(S(=O)(=O)N3CCCC3)cc2)n1N,-10,-25,5,1,1.1,-14
O=C(CSc1nc2cccnc2n1Cc1ccccc1)NCc1ccco1,58*,0,31,0.7,0.4,-2
O=C(CCNc1cc(Cl)cc(Cl)c1)c1ccco1,61*,-1,46,0.5,0.4,-16
COc1ccc(-c2nc3ccccc3c(C(=O)Nc3ccc(S(=O)(=O)Nc4cc(C)on4)cc3)c2C)cc1,-21,-6,-8,1.1,1.2,-46
COc1ccccc1-c1cc(C2CC2)nc(N)c1C#N,80*,5,-17,1.2,0.2,4
O=C(COC(=O)c1cc(-c2cccs2)nc2ccccc12)NCc1ccco1,54*,-8,90*,0.1,0.5,-6
O=C(c1ccc(Cl)c(F)c1F)N1CCOCC1,-9,10,-13,1.1,1.1,3
CCOC(=O)Nc1sc(C)nc1-c1ccccc1,61*,-13,18,0.8,0.4,-5
COc1cccc(/C=N\NC(=O)c2sc(N)nc2C)c1OC,4,-4,2,1,1,-24
CC1CCN(C(=O)CSc2nc3ccccc3s2)CC1,57*,-3,63*,0.4,0.4,11
COc1ccc(OC)c(NC(=O)C2C3CCC(O3)C2C(=O)O)c1 (stereo not given),2,-6,3,1,1,-1
SMILES,CYP2C19 inh,PLK1 kinase inh,CYP2C9 inhib,CYP2C9 activ,CYP2C19 act,PLK1 PBD inh
COc1ccc(OC)c(S(=O)(=O)N(C)CC(=O)Nc2ccc3c(c2)OCO3)c1,83*,-2,87*,0.1,0.2,-3
CC(C)(C)NC(=O)NC(=O)CSc1ncc(C(F)(F)F)cc1Cl,4,-19,-6,1.1,1,-12
Cc1nc(N2CCN(C(c3ccccc3)c3ccccc3)CC2)[nH]c(=O)c1C,-1,-11,-5,1.1,1,23
CCn1c(C(=O)Nc2ccsc2C(=O)OC)cc2sc(Cl)cc21,6,-13,20,0.8,0.9,-5
O=C(O)CC1Oc2ccc(Cl)cc2NC1=O (stereo not given),8,/,55*,0.4,0.9,/
O=C1SC(c2ccccc2)=C/C1=C\N1CCCCC1,57*,-9,41,0.6,0.4,14
Cc1ccc(C(=O)COC(=O)CNC(=O)COc2ccccc2C)cc1C,12,-14,-144,2.4*,0.9,-8
Cn1c(SCc2nc(-c3ccccc3)no2)nnc1-c1cccs1,/,-13,/,/,/,16
